# Reference: ChEMBL document CHEMBL1961873, “Compounds: GSK PKIS; Assays: Nanosyn kinase panel” (2012)
# Columns and labels:
# [1] = target: Fibroblast growth factor receptor 4 (Homo sapiens) (UniProt P22455); details: at 1 µM;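 note: reported figure is the averaged percent inhibition of FGFR4, from the GSK PKIS kinase screening panel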
# [2] = target: Tyrosine-protein kinase Fgr (Homo sapiens) (UniProt P09769); details: at 0.1 µM
# [3] = target: Tyrosine-protein kinase Fgr (Homo sapiens) (UniProt P09769); details: at 1 µM
# [4] = target: Vascular endothelial growth factor receptor 1 (Homo sapiens) (UniProt P17948); details: at 0.1 µM
# [5] = target: Vascular endothelial growth factor receptor 1 (Homo sapiens) (UniProt P17948); details: at 1 µM
# [6] = target: Receptor-type tyrosine-protein kinase FLT3 (Homo sapiens) (UniProt P36888); details: at 0.1 µM
# [7] = target: Receptor-type tyrosine-protein kinase FLT3 (Homo sapiens) (UniProt P36888); details: at 1 µM
# [8] = test system: T1, Receptor-type tyrosine-protein kinase FLT3 (Homo sapiens), P36888 [D835Y]; details: at 0.1 µM
# T1 sequence (whole entry): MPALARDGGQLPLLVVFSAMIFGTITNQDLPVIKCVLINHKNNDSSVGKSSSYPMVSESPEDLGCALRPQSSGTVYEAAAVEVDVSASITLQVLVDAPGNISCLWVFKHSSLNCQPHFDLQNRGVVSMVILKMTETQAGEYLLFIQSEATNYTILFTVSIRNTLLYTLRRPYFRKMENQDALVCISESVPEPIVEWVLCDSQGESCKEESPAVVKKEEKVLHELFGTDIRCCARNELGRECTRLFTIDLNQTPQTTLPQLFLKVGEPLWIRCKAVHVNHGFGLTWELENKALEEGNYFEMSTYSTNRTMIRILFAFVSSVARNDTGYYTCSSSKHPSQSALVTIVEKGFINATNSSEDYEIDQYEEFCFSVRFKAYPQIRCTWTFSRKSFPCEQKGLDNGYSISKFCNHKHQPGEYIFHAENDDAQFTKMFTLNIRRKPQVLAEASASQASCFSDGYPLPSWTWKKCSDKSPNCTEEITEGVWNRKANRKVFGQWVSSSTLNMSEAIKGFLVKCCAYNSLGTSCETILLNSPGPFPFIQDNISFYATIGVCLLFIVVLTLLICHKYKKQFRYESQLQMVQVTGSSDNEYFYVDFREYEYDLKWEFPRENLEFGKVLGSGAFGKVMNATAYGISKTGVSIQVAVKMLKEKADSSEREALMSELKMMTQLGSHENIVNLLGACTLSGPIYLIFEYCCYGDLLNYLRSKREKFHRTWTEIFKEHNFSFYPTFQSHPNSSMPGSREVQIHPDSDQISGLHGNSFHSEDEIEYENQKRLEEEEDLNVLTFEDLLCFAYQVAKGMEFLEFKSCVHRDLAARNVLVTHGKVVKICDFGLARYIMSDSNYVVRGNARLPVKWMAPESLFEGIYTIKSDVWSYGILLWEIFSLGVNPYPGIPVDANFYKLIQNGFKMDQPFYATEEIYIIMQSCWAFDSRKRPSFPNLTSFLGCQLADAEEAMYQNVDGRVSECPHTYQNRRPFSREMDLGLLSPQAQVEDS
# [9] = target: Non-receptor tyrosine-protein kinase TYK2 (Homo sapiens) (UniProt P29597); details: at 1 µM;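 note: values are mean percent inhibition of TYK2 kinase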
# Non-receptor tyrosine-protein kinase TYK2 (Homo sapiens), sequence (P29597 whole entry): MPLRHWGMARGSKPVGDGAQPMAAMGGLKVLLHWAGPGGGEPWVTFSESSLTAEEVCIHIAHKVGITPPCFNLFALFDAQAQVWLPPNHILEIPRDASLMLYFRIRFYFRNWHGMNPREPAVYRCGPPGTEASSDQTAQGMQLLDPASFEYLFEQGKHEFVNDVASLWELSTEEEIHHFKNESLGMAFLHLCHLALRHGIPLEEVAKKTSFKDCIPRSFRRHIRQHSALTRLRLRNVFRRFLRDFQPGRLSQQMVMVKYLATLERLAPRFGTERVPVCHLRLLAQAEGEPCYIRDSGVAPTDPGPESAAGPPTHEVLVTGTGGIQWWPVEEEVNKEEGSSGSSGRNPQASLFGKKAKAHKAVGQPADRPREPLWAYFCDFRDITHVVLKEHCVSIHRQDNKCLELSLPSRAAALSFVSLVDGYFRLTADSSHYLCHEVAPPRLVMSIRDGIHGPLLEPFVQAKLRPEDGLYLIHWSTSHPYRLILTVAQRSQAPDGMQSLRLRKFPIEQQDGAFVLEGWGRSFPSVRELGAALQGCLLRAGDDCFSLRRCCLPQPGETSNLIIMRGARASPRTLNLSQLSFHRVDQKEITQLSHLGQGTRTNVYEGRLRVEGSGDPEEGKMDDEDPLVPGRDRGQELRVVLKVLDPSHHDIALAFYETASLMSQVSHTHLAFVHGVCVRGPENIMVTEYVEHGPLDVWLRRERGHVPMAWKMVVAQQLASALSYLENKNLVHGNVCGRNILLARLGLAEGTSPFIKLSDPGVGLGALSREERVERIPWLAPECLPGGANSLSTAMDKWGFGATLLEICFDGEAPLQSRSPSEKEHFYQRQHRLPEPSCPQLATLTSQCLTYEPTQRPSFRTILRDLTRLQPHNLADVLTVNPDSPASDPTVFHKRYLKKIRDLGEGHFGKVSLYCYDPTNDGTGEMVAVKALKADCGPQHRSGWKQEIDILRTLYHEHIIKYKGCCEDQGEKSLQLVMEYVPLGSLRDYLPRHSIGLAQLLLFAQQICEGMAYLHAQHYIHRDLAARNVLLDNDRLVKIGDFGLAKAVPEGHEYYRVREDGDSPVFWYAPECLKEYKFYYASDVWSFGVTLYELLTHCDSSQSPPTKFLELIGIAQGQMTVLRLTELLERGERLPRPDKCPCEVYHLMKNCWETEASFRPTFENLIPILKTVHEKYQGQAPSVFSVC
# [10] = target: T2, Tyrosine-protein kinase receptor TYRO3 (Homo sapiens) (UniProt Q06418); details: at 0.1 µM
# T2 sequence (whole entry): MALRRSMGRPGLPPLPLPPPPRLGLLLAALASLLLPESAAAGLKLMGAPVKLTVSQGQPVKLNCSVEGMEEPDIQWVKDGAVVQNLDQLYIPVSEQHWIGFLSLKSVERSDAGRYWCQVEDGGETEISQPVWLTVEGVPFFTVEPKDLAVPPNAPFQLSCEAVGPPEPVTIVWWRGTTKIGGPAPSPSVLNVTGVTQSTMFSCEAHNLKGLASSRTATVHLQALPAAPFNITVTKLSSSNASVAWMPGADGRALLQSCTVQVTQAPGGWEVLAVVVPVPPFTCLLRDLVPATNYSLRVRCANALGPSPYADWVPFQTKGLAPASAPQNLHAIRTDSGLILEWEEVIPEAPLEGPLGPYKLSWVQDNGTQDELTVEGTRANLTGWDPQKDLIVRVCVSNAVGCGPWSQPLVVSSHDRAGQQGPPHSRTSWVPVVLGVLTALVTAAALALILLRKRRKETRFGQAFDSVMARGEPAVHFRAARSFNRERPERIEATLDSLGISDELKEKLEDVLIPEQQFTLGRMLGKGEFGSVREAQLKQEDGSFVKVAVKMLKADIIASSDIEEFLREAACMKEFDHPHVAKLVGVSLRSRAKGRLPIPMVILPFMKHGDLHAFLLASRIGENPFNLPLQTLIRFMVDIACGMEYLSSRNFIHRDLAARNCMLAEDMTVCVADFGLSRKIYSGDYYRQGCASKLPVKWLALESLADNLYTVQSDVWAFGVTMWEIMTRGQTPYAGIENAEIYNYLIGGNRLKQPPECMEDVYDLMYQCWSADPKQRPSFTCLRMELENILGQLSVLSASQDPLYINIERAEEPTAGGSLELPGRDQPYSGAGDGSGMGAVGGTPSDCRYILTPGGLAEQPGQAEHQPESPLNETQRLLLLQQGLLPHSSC
# [11] = target: T2, Tyrosine-protein kinase receptor TYRO3 (Homo sapiens); details: at 1 µM
# [12] = target: Tyrosine-protein kinase Yes (Homo sapiens) (UniProt P07947); details: at 0.1 µM
# Tyrosine-protein kinase Yes (Homo sapiens), sequence (P07947 2-543 limits assumed): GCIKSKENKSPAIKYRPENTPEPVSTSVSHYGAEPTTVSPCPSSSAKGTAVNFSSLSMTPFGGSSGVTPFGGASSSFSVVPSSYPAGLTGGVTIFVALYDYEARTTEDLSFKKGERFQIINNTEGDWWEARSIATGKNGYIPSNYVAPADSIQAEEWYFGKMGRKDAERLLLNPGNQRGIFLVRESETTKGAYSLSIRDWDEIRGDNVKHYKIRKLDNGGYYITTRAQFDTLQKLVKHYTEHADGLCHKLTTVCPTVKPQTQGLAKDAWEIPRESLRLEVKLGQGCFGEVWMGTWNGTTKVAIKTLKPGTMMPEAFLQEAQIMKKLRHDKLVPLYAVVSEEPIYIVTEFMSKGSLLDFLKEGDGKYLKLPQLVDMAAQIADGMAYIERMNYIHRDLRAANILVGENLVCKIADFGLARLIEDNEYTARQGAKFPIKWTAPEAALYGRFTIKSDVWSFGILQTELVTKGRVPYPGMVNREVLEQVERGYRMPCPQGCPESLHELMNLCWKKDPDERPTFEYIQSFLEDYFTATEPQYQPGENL
# [13] = target: Tyrosine-protein kinase Yes (Homo sapiens) (UniProt P07947); details: at 1 µM
# [14] = target: T3, Tyrosine-protein kinase ZAP-70 (Homo sapiens) (UniProt P43403); details: at 1 µM
# T3 sequence (whole entry): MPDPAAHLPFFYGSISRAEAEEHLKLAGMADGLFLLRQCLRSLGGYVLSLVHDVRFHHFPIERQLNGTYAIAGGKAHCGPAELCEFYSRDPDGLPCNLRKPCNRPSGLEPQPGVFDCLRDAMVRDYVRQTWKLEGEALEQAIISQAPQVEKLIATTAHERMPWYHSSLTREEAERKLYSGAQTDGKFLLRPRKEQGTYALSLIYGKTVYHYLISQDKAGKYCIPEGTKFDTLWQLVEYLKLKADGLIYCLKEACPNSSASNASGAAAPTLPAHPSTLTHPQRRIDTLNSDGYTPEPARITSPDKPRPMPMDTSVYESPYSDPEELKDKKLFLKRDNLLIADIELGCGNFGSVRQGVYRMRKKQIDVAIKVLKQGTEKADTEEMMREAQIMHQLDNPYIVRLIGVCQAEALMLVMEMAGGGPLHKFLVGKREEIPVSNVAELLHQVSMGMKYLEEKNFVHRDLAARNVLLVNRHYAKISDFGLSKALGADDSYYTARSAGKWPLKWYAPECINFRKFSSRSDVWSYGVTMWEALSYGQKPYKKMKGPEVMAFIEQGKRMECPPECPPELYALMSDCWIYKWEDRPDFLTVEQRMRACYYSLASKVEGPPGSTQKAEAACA
# [15] = target: Serine/threonine-protein kinase B-raf (Homo sapiens) (UniProt P15056); details: at 0.1 µM
# Serine/threonine-protein kinase B-raf (Homo sapiens), sequence (P15056 whole entry): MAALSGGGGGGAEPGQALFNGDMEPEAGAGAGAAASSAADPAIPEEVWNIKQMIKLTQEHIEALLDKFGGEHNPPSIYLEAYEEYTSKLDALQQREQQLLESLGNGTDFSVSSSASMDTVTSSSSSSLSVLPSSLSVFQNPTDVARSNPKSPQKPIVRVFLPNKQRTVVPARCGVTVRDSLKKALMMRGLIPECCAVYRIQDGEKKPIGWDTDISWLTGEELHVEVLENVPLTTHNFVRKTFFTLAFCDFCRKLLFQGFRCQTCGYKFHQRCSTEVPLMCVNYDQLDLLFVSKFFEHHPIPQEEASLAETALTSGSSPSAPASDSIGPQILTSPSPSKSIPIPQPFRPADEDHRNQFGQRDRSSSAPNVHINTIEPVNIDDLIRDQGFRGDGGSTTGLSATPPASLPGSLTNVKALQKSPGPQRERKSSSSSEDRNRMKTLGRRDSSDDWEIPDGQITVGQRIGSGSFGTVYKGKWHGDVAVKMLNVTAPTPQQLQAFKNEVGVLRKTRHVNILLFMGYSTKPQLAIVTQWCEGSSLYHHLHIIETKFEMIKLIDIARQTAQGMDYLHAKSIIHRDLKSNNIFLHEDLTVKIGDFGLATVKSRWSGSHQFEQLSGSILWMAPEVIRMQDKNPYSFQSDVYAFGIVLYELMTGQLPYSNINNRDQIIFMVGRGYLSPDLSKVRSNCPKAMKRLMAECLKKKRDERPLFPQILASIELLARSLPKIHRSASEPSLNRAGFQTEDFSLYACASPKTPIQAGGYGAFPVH
# [16] = target: Serine/threonine-protein kinase B-raf (Homo sapiens) (UniProt P15056); details: at 1 µM
# [17] = test system: Serine/threonine-protein kinase B-raf (Homo sapiens), P15056 [V600E]; details: at 0.1 µM
# Serine/threonine-protein kinase B-raf (Homo sapiens), P15056 [V600E], sequence (P15056 whole entry V600E): as the sequence (P15056 whole entry) above, with V600E counted along it
# [18] = test system: Serine/threonine-protein kinase B-raf (Homo sapiens), P15056 [V600E]; details: at 1 µM
# [19] = target: RAF proto-oncogene serine/threonine-protein kinase (Homo sapiens) (UniProt P04049); details: at 0.1 µM;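 note: values are mean CRAF kinase inhibition from profiling of the GSK Published Kinase Inhibitor Set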
# RAF proto-oncogene serine/threonine-protein kinase (Homo sapiens), sequence (P04049 whole entry): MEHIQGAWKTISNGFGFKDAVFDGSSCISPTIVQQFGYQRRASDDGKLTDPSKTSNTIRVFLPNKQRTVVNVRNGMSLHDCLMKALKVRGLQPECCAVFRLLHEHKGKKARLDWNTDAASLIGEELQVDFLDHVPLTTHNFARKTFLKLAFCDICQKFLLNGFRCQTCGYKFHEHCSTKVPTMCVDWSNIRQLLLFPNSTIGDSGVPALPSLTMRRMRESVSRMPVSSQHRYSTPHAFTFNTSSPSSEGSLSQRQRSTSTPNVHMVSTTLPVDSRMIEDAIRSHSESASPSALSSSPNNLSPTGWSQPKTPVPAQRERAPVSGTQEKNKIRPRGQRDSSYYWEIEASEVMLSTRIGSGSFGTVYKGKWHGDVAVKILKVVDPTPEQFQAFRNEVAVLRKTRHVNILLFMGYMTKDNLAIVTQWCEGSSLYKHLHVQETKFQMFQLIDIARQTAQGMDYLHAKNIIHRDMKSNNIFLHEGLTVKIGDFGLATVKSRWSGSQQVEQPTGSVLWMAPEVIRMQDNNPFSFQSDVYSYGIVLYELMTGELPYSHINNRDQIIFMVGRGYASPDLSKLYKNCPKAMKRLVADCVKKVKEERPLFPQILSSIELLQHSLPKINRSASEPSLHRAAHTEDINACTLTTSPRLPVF
# [20] = target: T3, Tyrosine-protein kinase ZAP-70 (Homo sapiens); details: at 0.1 µM
# Tyrosine-protein kinase Fgr (Homo sapiens), sequence (P09769 2-529 limits assumed): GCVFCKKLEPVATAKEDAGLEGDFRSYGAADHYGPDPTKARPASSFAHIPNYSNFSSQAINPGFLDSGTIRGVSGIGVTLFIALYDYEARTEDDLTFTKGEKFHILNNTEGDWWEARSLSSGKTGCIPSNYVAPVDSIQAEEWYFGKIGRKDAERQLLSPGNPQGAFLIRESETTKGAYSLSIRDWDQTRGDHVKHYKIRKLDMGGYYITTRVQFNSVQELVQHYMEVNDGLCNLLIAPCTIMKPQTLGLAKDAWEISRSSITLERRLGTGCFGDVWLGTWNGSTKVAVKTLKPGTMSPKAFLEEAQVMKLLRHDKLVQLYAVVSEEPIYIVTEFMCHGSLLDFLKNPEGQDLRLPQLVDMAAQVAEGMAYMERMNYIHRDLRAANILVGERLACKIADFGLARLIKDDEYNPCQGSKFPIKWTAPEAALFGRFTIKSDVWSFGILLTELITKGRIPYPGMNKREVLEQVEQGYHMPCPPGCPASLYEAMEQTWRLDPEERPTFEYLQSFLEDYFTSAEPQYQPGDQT
# Fibroblast growth factor receptor 4 (Homo sapiens), sequence (P22455 22-802 limits assumed): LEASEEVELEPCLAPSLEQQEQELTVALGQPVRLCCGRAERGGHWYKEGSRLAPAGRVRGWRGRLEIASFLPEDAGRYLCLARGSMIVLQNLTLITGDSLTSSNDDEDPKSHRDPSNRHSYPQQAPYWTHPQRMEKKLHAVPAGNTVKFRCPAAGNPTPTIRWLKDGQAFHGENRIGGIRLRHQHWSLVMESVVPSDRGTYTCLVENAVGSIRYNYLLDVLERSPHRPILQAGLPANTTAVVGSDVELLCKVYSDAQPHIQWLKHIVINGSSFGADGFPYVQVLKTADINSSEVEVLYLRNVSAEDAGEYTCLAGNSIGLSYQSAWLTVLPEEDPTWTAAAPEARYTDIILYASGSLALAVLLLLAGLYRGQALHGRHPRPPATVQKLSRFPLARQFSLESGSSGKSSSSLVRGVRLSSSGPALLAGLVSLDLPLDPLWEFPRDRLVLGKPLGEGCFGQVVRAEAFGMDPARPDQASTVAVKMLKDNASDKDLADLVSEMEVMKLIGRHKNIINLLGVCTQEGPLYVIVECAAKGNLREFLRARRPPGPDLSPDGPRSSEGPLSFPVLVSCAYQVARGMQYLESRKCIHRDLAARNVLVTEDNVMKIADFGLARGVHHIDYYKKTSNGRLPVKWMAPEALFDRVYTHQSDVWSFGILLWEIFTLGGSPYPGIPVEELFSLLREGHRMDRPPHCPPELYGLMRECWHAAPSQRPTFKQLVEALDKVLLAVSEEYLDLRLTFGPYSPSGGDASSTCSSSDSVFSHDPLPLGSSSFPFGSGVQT
Compound,inhibition [1],inhibition [2],inhibition [3],inhibition [4],inhibition [5],inhibition [6],inhibition [7],inhibition [8],inhibition [9],inhibition [10],inhibition [11],inhibition [12],inhibition [13],inhibition [14],inhibition [15],inhibition [16],inhibition [17],inhibition [18],inhibition [19],inhibition [20]
COc1cc(C)c(NC(=O)CN(C)C)cc1Nc1nc(Nc2cccc(F)c2C(N)=O)c2cc[nH]c2n1,1.48%,0.83%,2.7%,2.27%,0.42%,1.69%,4.08%,-5.02%,-1.61%,2.82%,7.81%,2.05%,-2.14%,3.93%,2.75%,6.44%,3.06%,6.56%,-0.92%,–
O=C(Nc1n[nH]c2nc(-c3ccco3)c(Br)cc12)C1CC1,2.76%,2.88%,11.3%,2.26%,4.22%,1.23%,2.62%,-1.82%,-1.51%,2.22%,4.49%,4.26%,13.8%,3.08%,5.54%,5.7%,6.02%,5.23%,1.52%,1.19%
CS(=O)(=O)CCN(CC#N)Cc1ccc(-c2ccc3ncnc(Nc4ccc(OCc5cccc(F)c5)c(Cl)c4)c3c2)o1,-4.08%,0.96%,1.68%,3.08%,6.33%,-0.67%,2.32%,-4.23%,-4.41%,-1.18%,2.22%,-1.67%,2.4%,-0.8%,4.46%,1.74%,1.42%,2.17%,0.21%,-3.82%
Cc1nn(C)c2cc(N(C)c3ccnc(Nc4cccc(S(N)(=O)=O)c4)n3)ccc12,0.29%,14.8%,48%,2.5%,30%,2.69%,15.4%,2.72%,2.39%,6.07%,29.9%,9.9%,45.6%,16%,4.26%,7.71%,4.01%,6.87%,-2.36%,-2.66%
Nc1nc(-c2ccc3c(c2)C(=Cc2cc(Br)c(O)c(Br)c2)C(=O)N3)cs1,3.96%,-0.02%,5.44%,-0.63%,0.2%,-3.03%,0.66%,-2.57%,2.43%,-0.46%,2.67%,-4.7%,6.08%,-1.62%,4.51%,13.7%,3.07%,14.7%,2.35%,0.01%
CS(=O)(=O)CCNCc1ccc(-c2ccc3ncnc(Nc4ccc(OCc5cccc(F)c5)c(C(F)(F)F)c4)c3c2)o1,-0.05%,3.99%,2.16%,-0.83%,-0.68%,1%,1.21%,-2.74%,-3.56%,3.52%,3.6%,0.9%,5.19%,-2.61%,6.3%,6.29%,7.33%,6.22%,2.93%,-4.38%
Cc1ccc(NC(=O)c2ccnc(N3CCCC3)c2)cc1-c1ccc(C(=O)NCC2CC2)cc1,-0.86%,1.54%,6.32%,-0.77%,0.49%,1.08%,7.31%,-8.49%,-2.58%,2.24%,1.97%,2.17%,3.08%,0.03%,8.24%,14.7%,7.57%,15%,4.02%,-2.27%
CN(C)c1cc2c(Nc3ccc4nc(Cc5ccccc5)[nH]c4c3)ncnc2cn1,13.5%,17.2%,42.2%,3.21%,11.2%,0.49%,0.52%,-0.65%,-7.84%,3.2%,4.25%,9.2%,37%,12.4%,7.82%,7.35%,7.73%,11.2%,-7.41%,6.34%
CCn1c(-c2nonc2N)nc2c(C#CC(C)(C)O)nc(CN3CCCC3)cc21,1.16%,-1.03%,3.81%,-1.48%,3.78%,-1.67%,-0.42%,-4.71%,-0.89%,0.06%,-1.52%,-0.41%,5.7%,1.75%,-1.46%,-1.6%,-1.31%,-0.8%,-3.54%,2.82%
[O-][S+]1CCN(Cc2ccc(-c3ccc4ncnc(Nc5ccc(OCc6ccccc6)c(F)c5)c4c3)o2)CC1,0.02%,0.4%,9.74%,1.64%,-1.13%,-0.1%,2.1%,-4.8%,-3.99%,1.34%,3.36%,5.74%,30.5%,1.13%,2.02%,5.8%,2.97%,6.44%,-0.54%,2.48%
COc1cc2ncn(-c3cc(O[C@@H](C)c4ccccc4Cl)c(C(N)=O)s3)c2cc1OC,2.7%,5.04%,32.2%,4.55%,13.3%,5.29%,3.2%,-3.12%,-4.63%,2.45%,6%,6.69%,33.2%,2.45%,5.9%,5.17%,4.21%,4.64%,-0.12%,–
CS(=O)(=O)CCNCc1ccc(-c2ccc3ncnc(Nc4ccc(OCc5ccccc5)c(Cl)c4)c3c2)o1,0.28%,2.49%,11.5%,-0.51%,0.52%,1.48%,2.75%,-3.65%,1.7%,0.02%,2.01%,7.69%,39.4%,-0.02%,0.1%,1.24%,1.67%,1.38%,-1.06%,-7.6%
Nc1ncnc2occ(-c3ccc(NC(=O)Nc4cc(C(F)(F)F)cc(C(F)(F)F)c4)cc3)c12,9.49%,1.01%,15.9%,23.4%,73.9%,19%,78.3%,12.8%,-5.22%,2.97%,29.6%,1.45%,11.7%,–,3.58%,7.33%,2.27%,7.76%,4.46%,2.13%
